High-throughput results: PubChem, National Center for Advancing Translational Sciences (NCATS)
FLuc inh = blocks purified firefly luciferase enzyme activity | purified P. pyralis luciferase, luminescence, biochemical | Potency, µM (series often up to 115 µM), most hits filed as inhibitors | actives 2.5% (n = 76,000) | AID 1347043; also: nearly all actives have a fitted effect of over 65% in size
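Luminescence read by CCD imager after adding enzyme (10nM final) to wells holding compound, titrated in qHTS. Substrates 10uM each D-luciferin and ATP; buffer 50mM Tris acetate pH 7.5, 10mM Mg acetate, Tween-20, BSA.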
GPT2 inh = inhibitors of human GPT2 alanine aminotransferase | Q8TD30 | Recombinant GPT2, coupled pyruvate oxidase/HRP Amplex Red fluorescence | AID 1671188 | actives 0.25% (n = 100,000) | Potency, µM (top dose mostly 57.7 µM), hits mostly inhibitors; also: nearly all actives have a fitted effect of over 60% in size
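GPT2 10ng/uL, a-KG 250uM, L-Ala 2mM, HEPES pH7.5 + 0.0001% Tween; 30 min RT. Then Amplex mix (PO/HRP/ThPP), 30 min RT dark, fluorescence. AOA 50uM used as positive control.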
HEK293 tox = kills HEK 293 cells. HEK 293 viability, ATP luminescence (CellTiter-Glo), 48-72 h. actives 6.6% (n = 94,000). AID 1345083. Potency, µM (titrated, usually from 115 µM), most hits filed as inhibitors; also: nearly all actives have a fitted effect of over 60% in size
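HEK 293 seeded at 250 cells/well receive compound via pintool. After 48 or 72 hr at 37 degree Celsius, 5% CO2 and 95% humidity, CellTiter-Glo is dispensed and luminescence read following 10 min at room temperature.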
NPR1 antag = human Npr1 receptor antagonism | P16066 | HEK293 hNpr1 GloSensor cGMP, ANP-stimulated luminescence | Potency, µM (highest dose often 46.3 µM), hits mostly inhibitors | actives 1.6% (n = 76,000); calls by dose curve; also: nearly all actives have a fitted effect of over 60% in size
Target sequence (P16066 whole entry, looked up): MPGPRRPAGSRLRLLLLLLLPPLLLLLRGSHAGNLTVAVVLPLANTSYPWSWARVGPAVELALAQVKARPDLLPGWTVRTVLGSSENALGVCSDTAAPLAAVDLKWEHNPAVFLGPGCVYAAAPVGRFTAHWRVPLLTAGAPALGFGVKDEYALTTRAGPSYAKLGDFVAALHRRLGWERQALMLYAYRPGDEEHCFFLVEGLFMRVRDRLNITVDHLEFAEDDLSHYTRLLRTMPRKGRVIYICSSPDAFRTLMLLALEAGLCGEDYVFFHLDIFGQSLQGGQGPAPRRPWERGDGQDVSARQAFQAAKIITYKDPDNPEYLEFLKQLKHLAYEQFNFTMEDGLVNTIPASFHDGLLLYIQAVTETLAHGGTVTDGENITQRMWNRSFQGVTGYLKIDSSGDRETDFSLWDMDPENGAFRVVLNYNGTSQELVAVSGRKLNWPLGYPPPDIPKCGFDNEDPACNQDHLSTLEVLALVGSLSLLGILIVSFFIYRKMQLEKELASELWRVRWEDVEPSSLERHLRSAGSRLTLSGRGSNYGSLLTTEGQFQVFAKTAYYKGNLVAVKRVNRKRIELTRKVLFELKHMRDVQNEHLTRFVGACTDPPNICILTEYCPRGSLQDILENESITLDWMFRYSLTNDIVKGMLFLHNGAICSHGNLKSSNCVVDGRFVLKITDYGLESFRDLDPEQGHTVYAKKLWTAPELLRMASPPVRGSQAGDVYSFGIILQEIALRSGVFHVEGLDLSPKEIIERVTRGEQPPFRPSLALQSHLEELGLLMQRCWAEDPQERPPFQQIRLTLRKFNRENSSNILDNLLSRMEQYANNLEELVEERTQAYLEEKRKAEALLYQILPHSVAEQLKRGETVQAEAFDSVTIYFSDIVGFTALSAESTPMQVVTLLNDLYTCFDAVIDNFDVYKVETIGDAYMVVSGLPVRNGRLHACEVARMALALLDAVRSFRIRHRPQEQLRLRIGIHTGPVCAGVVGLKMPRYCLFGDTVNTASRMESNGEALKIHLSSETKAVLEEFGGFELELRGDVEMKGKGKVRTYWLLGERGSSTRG
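Compound pre-incubated 30 min at room temperature on GloSensor-loaded HEK293 cells stably carrying hNpr1 and the pGS-40F cGMP biosensor. Stimulation uses hNppA at 0.1 nM final; luminescence is taken at baseline and 20 min post-agonist.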
NIH3T3 tox = NIH 3T3 cell cytotoxicity. NIH 3T3 viability, CellTiter-Glo ATP luminescence, 48-72 h. Potency, µM (top dose mostly 96.7 µM), most hits filed as inhibitors. actives 4.3% (n = 94,000); also: nearly all actives have a fitted effect of over 55% in size
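Viability of NIH 3T3 cells after 48 or 72 hr compound treatment at 37 °C was assessed by CellTiter-Glo, with luminescence imaged following a 10 min room-temperature step.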
Large screens that a line does not name were inactive; ! = not confirmed by another sample. Hits are enriched below; roughly 10% of the tested compounds scored in any of these assays. Unless noted, calls follow the shape of the dose curve; as a rule, active = well fitted curve in the direction sought with a large enough effect; inconclusive = small, poorly fitted or top-dose-only effect, or another doubt; inactive = no such curve, though single readings can be large; an effect the other way counts as inactive or inconclusive.

CCN1C(=O)Cc2cc(C(=O)NCc3ccc(OC)cc3)ccc21	none
CCCCNC(=O)c1cccc2c1CCN2S(=O)(=O)c1ccc(C)cc1	HEK293 tox 18µM, NPR1 antag inconclusive, NIH3T3 tox inconclusive
CCOc1nccn2c(-c3ccc(CN4CCN(C(C)=O)CC4)cc3)cnc12	FLuc inh inconclusive, NIH3T3 tox inconclusive
CCC(C)Cc1nccc(C2(c3ccccc3Cl)CCNCC2)n1 (centres undefined)	HEK293 tox 25µM, NIH3T3 tox 28µM
CC(C)(C)C(=O)N1CCC2(CC1)C(=O)N(CC(=O)Nc1cccc(Cl)c1)CN2c1ccccc1	HEK293 tox 35µM, NIH3T3 tox 32µM
Cc1nn(-c2ccc(C(C)C)cc2)c(C)c1[C@@H]1C=C[C@@H](NCc2ccccc2)C1	FLuc inh 63µM, HEK293 tox 25µM, NIH3T3 tox 11µM
O=C(Nc1ccccc1)N1Cc2[nH]cnc2C[C@H]1c1nc(-c2ccc(Cl)cc2)no1	FLuc inh 44.7µM, HEK293 tox 100µM, NPR1 antag inconclusive, NIH3T3 tox inconclusive
COc1ccccc1-c1cc(N2CCN(c3ccccn3)CC2)c2onc(C)c2n1	HEK293 tox inconclusive, NIH3T3 tox inconclusive
O=C(Cc1c[nH]c2ncc(-c3ccccc3)cc12)Nc1cccnc1	HEK293 tox 70.8µM, NIH3T3 tox 28.2µM
O=C(C1CCCCCC1)N1CCC(n2cc(C3CCCCC3)nn2)CC1	HEK293 tox 89.1µM, NPR1 antag inconclusive, NIH3T3 tox inconclusive
COCCCNC(=O)c1cc(C(C)(C)C)nc2c1cnn2C	NIH3T3 tox inconclusive (no result: FLuc inh, NPR1 antag)
COc1ccc(CNC(=O)C[C@@H]2CCNC[C@@H]2Cc2cc(CSc3ccccc3)on2)cc1	HEK293 tox 50µM, NIH3T3 tox inconclusive
CC(C)Oc1ccc(CNC(=O)c2ccc(Cn3ccn4nc5c(c4c3=O)CCCC5)cc2)cc1	HEK293 tox 35.5µM, NPR1 antag inconclusive, NIH3T3 tox inconclusive
CCc1noc(-c2cn(C3CCN(C(=O)c4ccccc4)C3)nn2)n1 (centres undefined)	none
Cc1ccc(CN2C[C@@H]3C[C@H]2C(=O)N(CC2CC2)c2ccccc2O3)cc1	HEK293 tox 100µM, NIH3T3 tox 100µM
Cc1ccc(C)n1-c1ccc(C(=O)N2CCC3(CCC(=O)N(CC4CC4)CC3)CC2)cc1	HEK293 tox inconclusive, NIH3T3 tox inconclusive (no result: FLuc inh, NPR1 antag)
Cc1nn(C(=O)CCC(=O)N2CCC(Cc3nc(C4CCOCC4)no3)CC2)c2ccccc12	HEK293 tox inconclusive
CCn1cc(CN2CCCCCCNC(=O)[C@@H]3CCC[C@@H]32)c(C)n1	GPT2 inh inconclusive, NIH3T3 tox inconclusive
CO[C@H]1CN(C2CCN(C(=O)c3cccs3)CC2)[C@H]1c1cccnc1	none (no result: FLuc inh, NPR1 antag)
COc1ccc(CC(=O)NCc2cc(C)cc3c(C)c(C)[nH]c23)c(OC)c1	HEK293 tox inconclusive, NIH3T3 tox inconclusive
CCNC(=O)CCc1c(C)nn(-c2ccc(F)cc2)c1Oc1ccccc1F	HEK293 tox inconclusive, NIH3T3 tox inconclusive
O=c1c(O)c(-c2ccc(O)c(O)c2)oc2cc(O)cc(O)c12	GPT2 inh 13.7µM! (no result: FLuc inh, HEK293 tox, NPR1 antag, NIH3T3 tox)
O=C1c2c(nc(COc3ccc(F)cc3)n2Cc2ccccc2)NCCN1CCOc1ccccc1	HEK293 tox inconclusive, NPR1 antag inconclusive, NIH3T3 tox inconclusive
CC(C)CNc1nccc(C2(c3ccccc3Cl)CCNCC2)n1	HEK293 tox 25µM, NIH3T3 tox 28µM
O=C1CCN(Cc2ccncc2)CCCC(C(=O)NCc2cccc(C(F)(F)F)c2)CCN1 (centres undefined)	none
CCOc1ccc(CN2CC(Oc3ccccc3C(=O)NC3CC3)C2)cc1	HEK293 tox inconclusive
Cc1noc(C)c1S(=O)(=O)N1CCC(Oc2ccc(-c3noc(C(C)C)n3)cc2)C1 (centres undefined)	HEK293 tox 20µM (no result: FLuc inh, NPR1 antag)
CNC(=O)c1cc(C)nc2onc(C3CCCN3C(=O)c3ccc(Cl)cc3)c12 (centres undefined)	none (no result: FLuc inh, GPT2 inh, NPR1 antag)
CC(=O)N1CC2(CCN(CC3CC3)C2)Cc2ccccc21 (centres undefined)	none (no result: FLuc inh, NPR1 antag)
O=C1OCC2(CCN(Cc3ccn[nH]3)C2)N1CCN1CCOCC1 (centres undefined)	none (no result: FLuc inh, HEK293 tox, NPR1 antag, NIH3T3 tox)
CN(C)C(=O)NC1CCN(c2nccc(Nc3ccccc3Cl)n2)CC1	HEK293 tox 45µM, NIH3T3 tox 28µM (no result: FLuc inh, NPR1 antag)
CN(Cc1cccc(C(F)(F)F)c1)C(=O)c1ccccc1Cl	HEK293 tox 56µM, NIH3T3 tox 89µM
COc1ccc(-c2ccc3ncc(Nc4ccc5c(c4)OCCO5)n3n2)cc1OC	FLuc inh 20µM, HEK293 tox 45µM, NIH3T3 tox inconclusive
O=C(C[C@@H]1CCNC[C@@H]1Cc1cc(COc2ccccc2)on1)NCc1ccc(F)cc1	HEK293 tox inconclusive, NIH3T3 tox inconclusive
COc1ccc(Nc2ccnc(N3CCN(C(=O)Cc4ccc(F)cc4)CC3)n2)cc1	HEK293 tox 11µM, NIH3T3 tox 25µM (no result: FLuc inh, NPR1 antag)
O=C(N[C@@H]1CCNC[C@H]1O)c1cccc(-c2ccc(OC(F)(F)F)cc2)c1	HEK293 tox inconclusive, NIH3T3 tox 18µM
COc1ccc(C(=O)NC2CCCc3c2[nH]c2c(Cl)cccc32)cc1OC (centres undefined)	HEK293 tox inconclusive, NIH3T3 tox inconclusive
Cc1ccc2nc3n(c2c1)[C@@H](CNS(=O)(=O)Cc1ccccc1)COC3	HEK293 tox inconclusive, NPR1 antag inconclusive, NIH3T3 tox inconclusive
CCn1cc(S(=O)(=O)N2CCC[C@H](n3c(=O)n(CC4CC4)c4cccnc43)C2)cn1	HEK293 tox 40µM
COCCn1c(=O)c(C(=O)NCCc2ccccc2)nc2cccnc21	none (no result: FLuc inh, NPR1 antag)
C[C@@H](O)CNc1nccc(C2(c3ccccc3Cl)CCNCC2)n1	none
O=C(CN1C(=O)NC2(CCCCC2)C1=O)Nc1ccc(F)cc1	HEK293 tox inconclusive
CC(C)C(=O)N1CCN(c2nc3c(s2)CC(C(=O)NCc2ccco2)CC3)CC1 (centres undefined)	HEK293 tox inconclusive
CCCCn1c(=O)c(C(=O)NCCc2ccccc2)nc2cccnc21	HEK293 tox 44.7µM, NIH3T3 tox inconclusive (no result: FLuc inh, NPR1 antag)
COc1cccc(C(O)c2nc(C(=O)Nc3ccc4c(c3)OCC(=O)N4)c(C)o2)c1 (centres undefined)	FLuc inh inconclusive, HEK293 tox inconclusive, NIH3T3 tox inconclusive
Cc1cc(C)cc(-c2ccc(CN3CCCC3C(=O)N3CCOCC3)cc2)c1 (centres undefined)	HEK293 tox inconclusive, NIH3T3 tox inconclusive (no result: FLuc inh, NPR1 antag)
CC(C)c1nc(-c2ccc(OC3CCN(C(=O)c4ccoc4)C3)cc2)no1 (centres undefined)	HEK293 tox 31.6µM, NIH3T3 tox inconclusive (no result: FLuc inh, NPR1 antag)
COc1cccc(CNC(=O)C2CCN(c3cc(C(F)(F)F)nc(C)n3)CC2)c1	HEK293 tox inconclusive, NIH3T3 tox inconclusive
O=C(c1ccccc1)N1CCC2(CC1)N=C(c1cccc(Br)c1)NO2	HEK293 tox inconclusive, NIH3T3 tox inconclusive
